From PubChem BioAssay (NCATS)
Results filed as inconclusive are left out. Where a call stands in place of a potency, no number is given. Active and inactive are the calls of the source. The call rests on the fitted dose curve; in most records, active means well fitted inhibition curve with a large enough effect; inconclusive means small, poorly fitted or top-dose-only effect; inactive means no such curve, though single readings can be large or run the other way.

molecular target: Retinaldehyde dehydrogenase 3 (Homo sapiens) (UniProt P47895); assay: qHTS for Inhibitors of the Aldehyde Dehydrogenase Family (ALDH1A3) Primary screen (AID 2061315); settings: ALDH inhibition qHTS; series mostly up to 56 µM

SMILES | Potency
Cc1cnc(-c2ccccc2C(C)O)nc1NCc1ccc(-c2cccnc2)cc1 (stereo not given) | inactive
Cc1cc(C)nc(NC(=S)N2CCN(c3ccc(Cl)cc3[N+](=O)[O-])CC2)c1 | inactive
NCCCCC(=O)Nc1ccc(Cl)cc1C(=O)c1ccc[nH]1 | inactive
N#Cc1ccc(C[C@@H](NS(=O)(=O)c2ccc(C(=O)O)cc2)C(=O)O)cc1 | inactive
Cc1csc(CNc2ncnc3ccc(-c4cccc(Cl)c4)cc23)c1 | inactive
O=C1CCc2cc(S(=O)(=O)Nc3cccc4ccccc34)ccc2N1 | inactive
CC(Cc1ccccc1)C(=O)Nc1ccc(Cl)cc1C(=O)O (stereo not given) | inactive
Cc1nc(N2CCOCC2)c2nc(-c3ccccc3)n(CCCN3CCOCC3)c2n1 | inactive
CCCn1c(-c2ccc(F)cc2)nc2c(N3CCN(C)CC3)nc(C)nc21 | inactive
Cn1c2cc(C#N)sc2c2cnn(Cc3ccc(F)cc3)c(=O)c21 | inactive
Cc1cc2c(s1)c1cnn(Cc3ccc4ccccc4c3)c(=O)c1n2C | inactive
Cc1ccccc1NS(=O)(=O)c1ccc2c(c1)CCC(=O)N2 | inactive
Cc1ccc(-c2cc(C(=O)Nc3ncco3)c3ccccc3n2)cc1C | inactive
Cc1ccc(-c2ccc(=O)n(CC(=O)NCCc3cnc[nH]3)n2)cc1 | inactive
c1cncc(CNc2ncnc3ccc(-c4ccco4)cc23)c1 | inactive
CCn1cnc2c(Nc3ccc(CCC(=O)N=C(N)N)cc3)nc(C#N)nc21 | inactive
O=C(Nc1ncc(Cc2ccc(C(F)(F)F)cc2)s1)c1cnc(-c2ccccc2)s1 | inactive
CCN(CC)CCCn1c(-c2ccccc2)nc2c(NCc3ccccc3)nc(C)nc21 | inactive
COc1cc(NC(=O)C(OC(=O)CNC(=O)c2ccccc2)c2ccccc2)cc(OC)c1 (stereo not given) | inactive
CCCCN(C)C(=O)Cn1nc(-c2ccc(OC)cc2)ccc1=O | inactive

SMILES | Potency
Fc1cc(Nc2nc(-c3ccncc3)nc3ccccc23)ccc1-c1cccc(OC(F)(F)F)c1 | inactive
O=C1CCCC2=C1C(c1ccncc1)N=C(Nc1nc3ccccc3o1)N2 (stereo not given) | inactive
CC(=O)Nc1ccccc1OC1=N[S+](=O)([O-])c2ccccc21 | inactive
CC(C)c1ccccc1-c1nc(NCc2ccc(-c3cccnc3)cc2)c2ccccc2n1 | inactive
N#Cc1cc(NC(=O)Nc2nnc(-c3ccncc3)s2)ccc1F | inactive
O=[S+]([O-])(c1ccc2c(c1)OCCO2)N1CCN([S+](=O)([O-])c2ccc(F)cc2Br)CC1 | inactive
CC(=O)Nc1cccc(S(=O)(=O)N2CCN(S(=O)(=O)c3ccc4c(c3)OCCO4)CC2)c1 | inactive
COc1ccccc1S(=O)(=O)Nc1ccc2c(c1)CN(C)C(=O)N2 | inactive
CCCn1ncc(CN2CCCC(C(=O)c3cccc(OC(C)C)c3)C2)c1C (stereo not given) | inactive
Cc1ccc(C[C@H](C(=O)O)N2C(=O)c3ccc(C(=O)O)cc3C2=O)cc1 | inactive
Cc1cc2c(s1)c1cnn(Cc3ccc(C(C)C)cc3)c(=O)c1n2C | inactive
CCCn1c(-c2ccc(F)cc2)nc2c(NCCCN(CC)CC)nc(C)nc21 | inactive
O=C(Cc1nnc(-c2cc3ccccc3[nH]2)s1)Nc1cc(C(F)(F)F)ccc1Cl | inactive
CC1=CC(=O)C2C(C)(C)CCC[C@]2(C)[C@H]1CC[C@H](C)CC(=O)O (stereo not given in full) | inactive
CCCCNc1nc(C)nc2c1nc(-c1ccccc1)n2CCCN(C)C | inactive
Cc1cccc(-c2[nH]c(Cc3cccc(C(N)=O)c3)nc2-c2ccc3nccnc3c2)n1 | inactive
O=C(O)c1c(-c2ccccc2)no[n+]1[O-] | inactive
O=C1CCCC2=C1C(c1[nH]ncc1Cl)NC(=NCCc1cccnc1)N2 (stereo not given) | inactive
COc1ccc(C2Nc3ccccc3C(=O)N2Cc2ccco2)cc1COc1ccccc1C (stereo not given) | inactive
CCC1=CC2CN(C1)Cc1c([nH]c3ccccc13)[C@@](C(=O)OC)(c1cc3c(cc1OC)N(C)[C@H]1[C@@](O)(C(=O)OC)[C@H](OC(C)=O)[C@]4(CC)C=CCN5CC[C@]31[C@@H]54)C2 (stereo not given in full) | inactive
